High-throughput results (PubChem)
mHTT CaM bind – mutant huntingtin-calmodulin interaction inhibitors – biochemical, AlphaScreen, primary screen | P42858 | AlphaScreen His-mHTT/GST-CaM binding, luminescence | inhibition, % at 15 µM | 190,000 tested, 3.6% active
Pf apPOL block – Pf-apPOL inhibitors, biochemical, fluorescence. inhibition, % at 10 µM. AID 1794808, 2022. 210,000 tested, 0.25% active. Plasmodium falciparum apicoplast DNA polymerase (apPOL). Recombinant Pf-apPOL, molecular beacon fluorescence, 1.5 h
Of the large screens only hits and unclear results are named; the others gave an inactive call. In the library only some 3.6% were active in any assay of this set; here they are far more common. No stated cut-off is given here; in the data, active means inhibition above about 50%; inactive means the rest.

CCC(=O)Nc1ccc(NC(=O)COc2cccc(C)c2)cc1	none
O=C(NCc1cccc(Cl)c1)c1cc2n(n1)CCCN(Cc1ccc(Cl)cc1)C2=O	mHTT CaM bind 64
CC1(C(=O)NCc2ccccc2)CCCN(S(=O)(=O)c2ccccc2Cl)C1 (stereo unspecified)	none
Cc1cc(-c2ccccc2)n[nH]1	Pf apPOL block 83
CC(C)(C)c1ccc(/C=C2\C(=O)Nc3ccc(Cl)cc32)cc1	mHTT CaM bind 60.0
COC(=O)CNC(=O)C1CN(C(=O)c2cccs2)CC12CCCCC2 (stereo unspecified)	none
CC(NC(=O)C(c1ccccc1)c1ccccc1)C(=O)Nc1ccc(Cl)cc1 (stereo unspecified)	none
CCn1cc2c3c(cccc31)CN(C(=O)c1cccc(F)c1)CC2	none
Cc1ccc(-c2nn(C)c(=O)c3ccccc23)cc1S(=O)(=O)NCCCO	Pf apPOL block 95.1
O=c1c2ccccc2nc(SCc2ccccc2)n1-c1ccccc1	none
COc1ccc(-n2nc(C(=O)NCc3ccc(F)cc3)c3ccccc3c2=O)c(OC)c1	none
Cc1cc(OCC(=O)Nc2ccccc2C)nc(N2CCC(C)CC2)n1	none
COc1cccc(-c2nc(C3CCN(C(=O)c4cccc(C)c4)CC3)no2)c1	none
CC(C)c1ccc(N(CC(=O)Nc2cccnc2)S(C)(=O)=O)cc1	none
Cc1ccc(C2CC(C(F)(F)F)n3ncc(C(=O)Nc4ccccc4C)c3N2)cc1 (stereo unspecified)	none
CCCCOCC(O)C[N+]1(Cc2ccccc2)CCOCC1 (stereo unspecified)	none
COCc1cc(CN2CCCC2)c(O)c2ncccc12	mHTT CaM bind 100.3
CCC(C(=O)O)N1C(=O)C(=Cc2cc(OC)c(OC)c(OC)c2)SC1=S (stereo unspecified)	none
CCCc1nc(-c2c(C)cc(C)nc2NC(=O)c2cccc(C)c2)no1	none
COc1ccc(N2CC(c3nnc(NC(=O)Cc4ccc(F)cc4)o3)CC2=O)cc1 (stereo unspecified)	mHTT CaM bind 73
CCOC(=O)N1CCN(C(=O)c2cc3cccnc3n(Cc3ccc(F)cc3)c2=O)CC1	none
O=C1CC(N2CCC(C(O)(c3ccccc3)c3ccccc3)CC2)C(=O)N1c1ccc(F)cc1 (stereo unspecified)	none
O=C(c1cccc(Cl)c1)N1CC2CC1CC2NS(=O)(=O)c1cccnc1 (stereo unspecified)	none
Clc1ccc(N2Cc3ccccc3C2)cc1Cl	mHTT CaM bind 87
CC(Cl)C(=O)Nc1ccc(-c2csc(N3CCCC3)n2)cc1 (stereo unspecified)	none
COc1ccc([C@H]2[C@@H]3C=CCC[C@@]3(C)C(=O)N2Cc2ccccc2)cc1Cl	mHTT CaM bind 51.8
CCc1ccc(C(=O)N2CC3CN(S(=O)(=O)c4cccc(C)c4)CC(C2)O3)cc1	mHTT CaM bind 65
Cc1ccc(C2=NNC(c3ccc(F)cc3)S2)cc1 (stereo unspecified)	mHTT CaM bind 62 (no result: Pf apPOL block)
NC(=O)c1ccc(N=c2oc3c(Cl)cc(Cl)cc3cc2C(N)=O)cc1	none
CC(C)c1c(C2CCN(C(=O)c3cccs3)CC2)noc1N	none
COc1ccccc1CN1COc2ccc3c(c2C1)OC(=Cc1cccnc1)C3=O	none
CCCNC(=O)C1CCN(c2nc3ccc(-c4cccs4)nc3s2)CC1	none
COc1ccc(OC)c(NC(=O)c2c(NC(=O)CCC(=O)O)sc3c2CCCCC3)c1	mHTT CaM bind 54
COc1cc(C=Nc2cccc3c(=O)[nH][nH]c(=O)c23)c([N+](=O)[O-])cc1OC	none
Cc1nc(-c2ccncc2)nc2c1CCC(=O)N2Cc1ccco1	none
COc1ccc2c(c1)c(=O)c1ccccc1n2CC(=O)Nc1cccc(C(F)(F)F)c1	mHTT CaM bind 54.0
Cc1ccc(C2(O)NC(S)=C(C#N)C(c3ccc(F)cc3)C2[n+]2ccccc2)cc1 (stereo unspecified)	mHTT CaM bind 82
Cc1ccc2c(c1)N(S(=O)(=O)c1ccc3[nH]c4c(c3c1)CCCC4)CCO2	none
Cc1nonc1OCC(C)(C)Nc1ccc(C(F)(F)F)cc1[N+](=O)[O-]	none
Cc1ccc2nc(Cl)c(CC3CC(c4ccccc4)=NN3C(=O)CCC(=O)O)cc2c1 (stereo unspecified)	none
O=C(CC(=O)c1ccccc1O)c1ccc(F)cc1	none
Cc1ccccc1CN1Cc2cccc3c2[C@H](C=CC3)CC1=O	mHTT CaM bind 100
Cc1ccccc1NC(=O)c1sc2[nH]c(=O)c(C(=O)O)cc2c1N	none
NC(=S)N=Nc1c2nnnc2c(NNC(N)=S)c2n[nH][nH]c12	mHTT CaM bind 100 (no result: Pf apPOL block)
Cc1nc2c(C(=O)N3CCCC(C)C3)cnn2c(C)c1Cc1ccc(Cl)cc1 (stereo unspecified)	mHTT CaM bind 100
O=C(c1ccc(OCC2CCCN2C(=O)COc2ccc(F)cc2)cc1)N1CCOCC1 (stereo unspecified)	none
Cc1ccc(Cl)cc1N1CCN(CCNC(=O)C2(n3cccc3)CCCCC2)CC1	mHTT CaM bind 56.2
Cc1ccc(SCCNC(=O)c2ccc(=O)[nH]c2)cc1	none
CN(C(=O)Cc1c[nH]c2ccccc12)C(C(=O)Nc1ccc2c(c1)OCCO2)c1ccccc1 (stereo unspecified)	none
COc1ccc(C2CC(=O)Oc3c(C(CCN4CCN(c5ccccc5)CC4)c4ccc(N(C)C)cc4)c(OC)cc(OC)c32)cc1 (stereo unspecified)	mHTT CaM bind 72.8
CCN(CC)CCNC(=O)c1c(C)oc2cc3c(C(=O)NCCN(CC)CC)c(C)oc3cc12	none
Cc1ccc2c(c1)/C(=C/c1ccccc1Cl)C(=O)N2	none
O=C(Nc1nnc(COc2ccccc2)o1)c1ccccn1	none
O=C1CN(S(=O)(=O)c2ccc3[nH]c4c(c3c2)CCCC4)c2ccccc2N1	mHTT CaM bind 73.6
COc1ccc(C=C2Oc3cc(OC(=O)c4ccccc4F)ccc3C2=O)c(OC)c1OC	none
O=C(NCc1ccc(Cl)cc1)c1ccc(N2CCNC(c3ccccc3)C2)nc1 (stereo unspecified)	none
Cc1ccccc1-c1ccc2oc(C3CCCN3S(C)(=O)=O)nc2c1 (stereo unspecified)	mHTT CaM bind 90
CCc1onc(C)c1C1CCCN1C(=O)Nc1ccccc1C (stereo unspecified)	none
COc1ccc(CN2C(=O)CC(C(=O)O)SC2=Nc2ccc(Cl)cc2)cc1 (stereo unspecified)	Pf apPOL block 51.7
NC(=O)c1c(Nc2ccccc2Cl)sc(C(=O)c2ccccc2)c1N	mHTT CaM bind 86
O=C(O)c1ccc(/C=C/c2ccc3cccc(O)c3n2)cc1	none
COc1ccc(OC)c(-c2c(C)c3cc(OC(=O)C(C)C)ccc3oc2=O)c1	none
CN(C)c1ccc(C(CNC(=O)c2ccccc2[N+](=O)[O-])N2CCc3ccccc3C2)cc1 (stereo unspecified)	mHTT CaM bind 65.8
COc1ccc(-c2c(C)oc3cc(O)ccc3c2=O)cc1	Pf apPOL block 62
O=C(Nc1nnc(COc2ccccc2)o1)c1cc(Cl)sc1Cl	mHTT CaM bind 56
Cc1cc(C)c(NC(=O)Cn2nc3c(cc2=O)CC(C)CC3)c(C)c1 (stereo unspecified)	none
O=C(Nc1ccc(C(=O)N2CCCCC2)c(N2CCCCCC2)c1)C1CC1	none
CC(=O)NC(=O)c1cc2cc([N+](=O)[O-])ccc2oc1=Nc1ccc(C)cc1	none
